Consider three molecules from ChEMBL document CHEMBL1961873, “Compounds: GSK PKIS; Assays: Nanosyn kinase panel” (2012).

For orientation: inhibition means the drop in the measured response relative to a control, in per cent.

Test [1] concerns Epidermal growth factor receptor (Homo sapiens), P00533 [T790M]. The following applies: at 1 µM.
In test [2] the test system is Epidermal growth factor receptor (Homo sapiens), P00533 [L858R,T790M]. As to conditions: at 0.1 µM.
Test [3] has the same test system. As to conditions: at 1 µM.
Test [4] addresses Ephrin type-A receptor 2 (Homo sapiens) (UniProt P29317). As to conditions: at 0.1 µM.
Test [5] shares this target. As to conditions: at 1 µM.
For test [6], the target named is T1, Ephrin type-A receptor 3 (Homo sapiens) (UniProt P29320).
T1 sequence (whole entry): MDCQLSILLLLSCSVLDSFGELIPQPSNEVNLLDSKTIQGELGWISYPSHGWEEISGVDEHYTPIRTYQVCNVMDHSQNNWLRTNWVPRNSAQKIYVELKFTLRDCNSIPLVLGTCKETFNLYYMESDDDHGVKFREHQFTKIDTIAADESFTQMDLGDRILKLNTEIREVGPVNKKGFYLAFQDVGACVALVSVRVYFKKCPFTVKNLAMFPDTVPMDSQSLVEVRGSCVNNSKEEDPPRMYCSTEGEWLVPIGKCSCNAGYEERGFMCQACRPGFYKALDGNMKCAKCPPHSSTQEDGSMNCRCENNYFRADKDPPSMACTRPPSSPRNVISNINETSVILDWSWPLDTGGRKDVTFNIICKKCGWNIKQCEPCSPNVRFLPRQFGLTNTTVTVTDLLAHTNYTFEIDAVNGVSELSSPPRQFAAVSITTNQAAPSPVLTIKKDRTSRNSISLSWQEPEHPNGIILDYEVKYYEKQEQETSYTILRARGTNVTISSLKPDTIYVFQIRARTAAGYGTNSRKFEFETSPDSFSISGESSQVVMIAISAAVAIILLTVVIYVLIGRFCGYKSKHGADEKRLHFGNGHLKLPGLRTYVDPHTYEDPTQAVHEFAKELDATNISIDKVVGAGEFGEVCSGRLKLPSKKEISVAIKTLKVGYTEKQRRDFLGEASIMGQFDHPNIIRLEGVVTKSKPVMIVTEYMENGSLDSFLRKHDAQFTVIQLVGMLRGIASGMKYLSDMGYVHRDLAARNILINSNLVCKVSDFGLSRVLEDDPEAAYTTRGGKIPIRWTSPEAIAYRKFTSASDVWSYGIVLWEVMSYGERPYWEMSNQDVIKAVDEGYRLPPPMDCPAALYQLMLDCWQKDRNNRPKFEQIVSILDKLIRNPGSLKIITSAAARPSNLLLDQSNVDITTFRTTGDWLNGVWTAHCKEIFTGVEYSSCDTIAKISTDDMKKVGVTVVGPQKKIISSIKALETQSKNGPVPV
The following applies: at 0.1 µM.

Test [7] concerns the target T1, Ephrin type-A receptor 3 (Homo sapiens). As to conditions: at 1 µM.
Test [8] deals with Ephrin type-A receptor 4 (Homo sapiens) (UniProt P54764). As to conditions: at 0.1 µM.
Chain of Ephrin type-A receptor 4 (Homo sapiens) (P54764 whole entry): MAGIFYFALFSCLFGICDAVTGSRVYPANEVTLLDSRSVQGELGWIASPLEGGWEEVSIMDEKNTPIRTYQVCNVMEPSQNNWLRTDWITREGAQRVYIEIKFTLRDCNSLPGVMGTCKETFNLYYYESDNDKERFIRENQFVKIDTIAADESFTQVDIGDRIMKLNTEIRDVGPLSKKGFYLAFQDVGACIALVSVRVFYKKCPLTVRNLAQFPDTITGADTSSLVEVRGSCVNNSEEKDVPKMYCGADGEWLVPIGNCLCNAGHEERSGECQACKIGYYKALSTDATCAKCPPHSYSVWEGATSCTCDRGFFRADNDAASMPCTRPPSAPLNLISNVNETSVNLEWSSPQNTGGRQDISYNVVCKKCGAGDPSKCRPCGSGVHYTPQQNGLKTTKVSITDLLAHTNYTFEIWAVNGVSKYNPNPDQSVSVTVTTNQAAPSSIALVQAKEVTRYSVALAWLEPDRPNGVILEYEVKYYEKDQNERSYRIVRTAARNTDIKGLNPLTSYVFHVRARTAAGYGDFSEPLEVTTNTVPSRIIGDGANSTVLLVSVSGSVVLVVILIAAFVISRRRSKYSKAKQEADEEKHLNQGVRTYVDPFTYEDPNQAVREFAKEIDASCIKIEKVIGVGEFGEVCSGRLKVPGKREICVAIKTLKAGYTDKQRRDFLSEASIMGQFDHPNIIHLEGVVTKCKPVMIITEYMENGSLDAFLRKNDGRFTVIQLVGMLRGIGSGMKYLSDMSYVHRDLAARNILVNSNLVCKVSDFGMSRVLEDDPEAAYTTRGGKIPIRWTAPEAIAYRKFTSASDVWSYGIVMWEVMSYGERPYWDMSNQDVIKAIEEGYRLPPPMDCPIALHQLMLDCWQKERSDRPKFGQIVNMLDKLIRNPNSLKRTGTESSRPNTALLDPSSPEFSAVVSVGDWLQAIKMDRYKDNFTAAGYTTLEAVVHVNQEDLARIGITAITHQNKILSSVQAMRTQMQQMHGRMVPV
Test [9] shares this target. As to conditions: at 1 µM.
The target of test [10] is T2, Ephrin type-B receptor 2 (Homo sapiens) (UniProt P29323).
T2 sequence (whole entry): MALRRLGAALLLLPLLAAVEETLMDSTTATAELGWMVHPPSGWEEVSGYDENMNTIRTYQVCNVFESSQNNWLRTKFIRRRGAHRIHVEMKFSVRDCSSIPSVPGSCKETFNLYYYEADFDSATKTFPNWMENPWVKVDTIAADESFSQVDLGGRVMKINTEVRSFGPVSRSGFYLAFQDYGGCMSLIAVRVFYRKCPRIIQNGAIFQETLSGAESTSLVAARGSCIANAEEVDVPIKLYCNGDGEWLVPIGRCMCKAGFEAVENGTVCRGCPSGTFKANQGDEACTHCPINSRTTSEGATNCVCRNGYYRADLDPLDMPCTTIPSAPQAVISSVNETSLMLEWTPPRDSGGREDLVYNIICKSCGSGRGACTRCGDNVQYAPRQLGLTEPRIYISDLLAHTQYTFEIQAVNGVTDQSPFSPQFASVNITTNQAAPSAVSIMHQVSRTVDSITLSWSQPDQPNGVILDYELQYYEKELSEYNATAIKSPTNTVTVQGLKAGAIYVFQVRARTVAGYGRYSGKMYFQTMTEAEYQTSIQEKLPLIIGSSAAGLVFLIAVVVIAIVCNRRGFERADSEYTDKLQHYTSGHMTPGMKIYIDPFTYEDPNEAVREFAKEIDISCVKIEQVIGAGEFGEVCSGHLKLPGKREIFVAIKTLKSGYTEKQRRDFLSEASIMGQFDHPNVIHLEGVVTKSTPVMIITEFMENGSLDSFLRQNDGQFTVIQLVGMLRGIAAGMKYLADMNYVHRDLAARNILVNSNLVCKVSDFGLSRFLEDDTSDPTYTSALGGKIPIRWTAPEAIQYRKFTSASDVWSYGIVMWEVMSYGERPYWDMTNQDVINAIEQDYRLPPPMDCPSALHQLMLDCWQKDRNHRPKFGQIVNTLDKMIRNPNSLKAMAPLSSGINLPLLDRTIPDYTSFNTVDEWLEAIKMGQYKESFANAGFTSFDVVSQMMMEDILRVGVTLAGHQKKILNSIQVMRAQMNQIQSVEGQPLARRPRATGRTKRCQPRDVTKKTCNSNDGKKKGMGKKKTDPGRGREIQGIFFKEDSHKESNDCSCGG
As to conditions: at 0.1 µM.

Test [11] addresses T2, Ephrin type-B receptor 2 (Homo sapiens). As to conditions: at 1 µM.
The target in test [12] is T3, Ephrin type-B receptor 3 (Homo sapiens) (UniProt P54753).
T3 sequence (whole entry): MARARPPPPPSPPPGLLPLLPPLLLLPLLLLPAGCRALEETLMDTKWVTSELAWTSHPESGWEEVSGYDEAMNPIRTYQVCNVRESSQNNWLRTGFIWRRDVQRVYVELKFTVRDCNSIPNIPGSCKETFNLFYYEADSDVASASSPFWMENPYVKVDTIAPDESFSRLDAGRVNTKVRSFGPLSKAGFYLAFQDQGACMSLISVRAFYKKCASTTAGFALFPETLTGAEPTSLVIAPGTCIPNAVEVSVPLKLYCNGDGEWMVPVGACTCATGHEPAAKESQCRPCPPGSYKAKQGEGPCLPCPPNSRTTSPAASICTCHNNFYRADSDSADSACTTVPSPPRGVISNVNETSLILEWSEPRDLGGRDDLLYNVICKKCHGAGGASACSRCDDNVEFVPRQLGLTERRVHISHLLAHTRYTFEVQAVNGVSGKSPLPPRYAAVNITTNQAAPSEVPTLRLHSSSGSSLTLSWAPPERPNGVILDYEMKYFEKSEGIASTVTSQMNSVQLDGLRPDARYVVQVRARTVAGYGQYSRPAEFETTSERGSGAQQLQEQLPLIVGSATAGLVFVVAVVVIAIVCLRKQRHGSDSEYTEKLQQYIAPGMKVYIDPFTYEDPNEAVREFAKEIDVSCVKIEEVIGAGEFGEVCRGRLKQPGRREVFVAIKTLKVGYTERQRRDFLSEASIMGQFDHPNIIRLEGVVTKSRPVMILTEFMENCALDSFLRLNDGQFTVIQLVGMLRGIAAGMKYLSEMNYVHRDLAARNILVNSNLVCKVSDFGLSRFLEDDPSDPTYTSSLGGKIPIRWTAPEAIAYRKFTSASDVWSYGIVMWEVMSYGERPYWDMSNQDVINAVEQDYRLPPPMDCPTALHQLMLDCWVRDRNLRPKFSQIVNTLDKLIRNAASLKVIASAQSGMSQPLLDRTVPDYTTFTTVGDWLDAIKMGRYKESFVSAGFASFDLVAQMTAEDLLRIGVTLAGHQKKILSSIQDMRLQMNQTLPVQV
The following applies: at 0.1 µM.

Test [13] deals with T3, Ephrin type-B receptor 3 (Homo sapiens). The following applies: at 1 µM.
In test [14] the target is T4, Ephrin type-B receptor 4 (Homo sapiens) (UniProt P54760).
T4 sequence (whole entry): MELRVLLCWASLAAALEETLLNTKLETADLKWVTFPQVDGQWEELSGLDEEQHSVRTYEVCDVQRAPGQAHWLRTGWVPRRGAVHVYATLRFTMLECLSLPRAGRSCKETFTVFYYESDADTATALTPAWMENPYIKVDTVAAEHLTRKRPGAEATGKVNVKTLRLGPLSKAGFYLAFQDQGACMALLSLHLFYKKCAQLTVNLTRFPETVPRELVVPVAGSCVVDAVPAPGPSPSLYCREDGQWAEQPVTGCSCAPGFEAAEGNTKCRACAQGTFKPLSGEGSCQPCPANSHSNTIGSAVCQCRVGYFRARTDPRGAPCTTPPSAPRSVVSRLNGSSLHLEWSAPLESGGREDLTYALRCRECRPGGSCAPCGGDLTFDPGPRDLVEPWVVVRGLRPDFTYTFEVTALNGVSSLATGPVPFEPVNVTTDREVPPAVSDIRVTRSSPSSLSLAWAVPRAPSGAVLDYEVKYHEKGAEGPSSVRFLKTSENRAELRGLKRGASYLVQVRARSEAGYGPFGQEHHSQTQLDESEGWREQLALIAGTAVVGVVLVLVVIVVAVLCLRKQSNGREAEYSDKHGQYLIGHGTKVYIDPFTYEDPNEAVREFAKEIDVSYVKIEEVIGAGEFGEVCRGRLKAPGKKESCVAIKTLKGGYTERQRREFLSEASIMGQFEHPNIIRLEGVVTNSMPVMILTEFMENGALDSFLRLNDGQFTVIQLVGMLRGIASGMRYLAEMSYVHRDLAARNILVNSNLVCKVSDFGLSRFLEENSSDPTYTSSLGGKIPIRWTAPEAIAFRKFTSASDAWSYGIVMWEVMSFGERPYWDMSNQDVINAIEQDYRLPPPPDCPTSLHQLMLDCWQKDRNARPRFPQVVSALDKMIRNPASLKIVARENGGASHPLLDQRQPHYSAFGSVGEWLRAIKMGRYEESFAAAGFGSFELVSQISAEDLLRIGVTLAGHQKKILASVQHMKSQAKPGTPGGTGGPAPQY
As to conditions: at 0.1 µM.

Test [15] has as its target T4, Ephrin type-B receptor 4 (Homo sapiens). As to conditions: at 1 µM.
Test [16] has as its target Receptor tyrosine-protein kinase erbB-2 (Homo sapiens) (UniProt P04626). As to conditions: at 0.1 µM.
For test [17] the target is unchanged. As to conditions: at 1 µM.
Test [18] deals with Receptor tyrosine-protein kinase erbB-4 (Homo sapiens) (UniProt Q15303). As to conditions: at 0.1 µM.
For test [19] the target is unchanged. As to conditions: at 1 µM.
Test [20] concerns the target Tyrosine-protein kinase Fer (Homo sapiens) (UniProt P16591). As to conditions: at 0.1 µM.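 Note: reported figures are averaged percent inhibition of FER.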

Chain of Ephrin type-A receptor 2 (Homo sapiens) (P29317 whole entry): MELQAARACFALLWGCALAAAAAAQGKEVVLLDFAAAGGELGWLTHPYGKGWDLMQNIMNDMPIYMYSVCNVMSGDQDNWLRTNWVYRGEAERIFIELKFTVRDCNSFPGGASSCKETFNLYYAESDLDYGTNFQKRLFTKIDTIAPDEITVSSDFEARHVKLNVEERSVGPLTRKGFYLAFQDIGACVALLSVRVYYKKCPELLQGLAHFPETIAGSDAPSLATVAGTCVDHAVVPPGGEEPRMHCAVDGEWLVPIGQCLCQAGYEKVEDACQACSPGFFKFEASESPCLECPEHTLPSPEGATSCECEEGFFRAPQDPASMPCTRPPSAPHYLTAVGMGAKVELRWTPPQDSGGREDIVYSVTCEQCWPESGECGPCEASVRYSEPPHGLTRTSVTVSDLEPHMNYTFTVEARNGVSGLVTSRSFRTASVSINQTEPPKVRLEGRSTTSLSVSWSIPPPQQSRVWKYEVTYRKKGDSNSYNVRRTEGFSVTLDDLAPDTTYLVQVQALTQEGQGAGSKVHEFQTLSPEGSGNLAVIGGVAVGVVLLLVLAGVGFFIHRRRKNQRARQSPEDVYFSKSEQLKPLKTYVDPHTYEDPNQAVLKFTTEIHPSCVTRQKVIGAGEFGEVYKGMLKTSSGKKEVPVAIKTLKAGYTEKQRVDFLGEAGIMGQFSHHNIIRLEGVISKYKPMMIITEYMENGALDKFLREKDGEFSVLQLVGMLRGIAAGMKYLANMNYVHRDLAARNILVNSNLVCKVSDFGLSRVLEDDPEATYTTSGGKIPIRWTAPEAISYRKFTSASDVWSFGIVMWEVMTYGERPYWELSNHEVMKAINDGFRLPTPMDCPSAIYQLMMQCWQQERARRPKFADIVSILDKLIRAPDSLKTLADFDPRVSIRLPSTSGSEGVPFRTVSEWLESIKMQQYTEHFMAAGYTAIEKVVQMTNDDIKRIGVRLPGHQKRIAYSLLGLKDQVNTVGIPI
Chain of Epidermal growth factor receptor (Homo sapiens), P00533 [L858R,T790M] (P00533 whole entry T790M/L858R, looked up): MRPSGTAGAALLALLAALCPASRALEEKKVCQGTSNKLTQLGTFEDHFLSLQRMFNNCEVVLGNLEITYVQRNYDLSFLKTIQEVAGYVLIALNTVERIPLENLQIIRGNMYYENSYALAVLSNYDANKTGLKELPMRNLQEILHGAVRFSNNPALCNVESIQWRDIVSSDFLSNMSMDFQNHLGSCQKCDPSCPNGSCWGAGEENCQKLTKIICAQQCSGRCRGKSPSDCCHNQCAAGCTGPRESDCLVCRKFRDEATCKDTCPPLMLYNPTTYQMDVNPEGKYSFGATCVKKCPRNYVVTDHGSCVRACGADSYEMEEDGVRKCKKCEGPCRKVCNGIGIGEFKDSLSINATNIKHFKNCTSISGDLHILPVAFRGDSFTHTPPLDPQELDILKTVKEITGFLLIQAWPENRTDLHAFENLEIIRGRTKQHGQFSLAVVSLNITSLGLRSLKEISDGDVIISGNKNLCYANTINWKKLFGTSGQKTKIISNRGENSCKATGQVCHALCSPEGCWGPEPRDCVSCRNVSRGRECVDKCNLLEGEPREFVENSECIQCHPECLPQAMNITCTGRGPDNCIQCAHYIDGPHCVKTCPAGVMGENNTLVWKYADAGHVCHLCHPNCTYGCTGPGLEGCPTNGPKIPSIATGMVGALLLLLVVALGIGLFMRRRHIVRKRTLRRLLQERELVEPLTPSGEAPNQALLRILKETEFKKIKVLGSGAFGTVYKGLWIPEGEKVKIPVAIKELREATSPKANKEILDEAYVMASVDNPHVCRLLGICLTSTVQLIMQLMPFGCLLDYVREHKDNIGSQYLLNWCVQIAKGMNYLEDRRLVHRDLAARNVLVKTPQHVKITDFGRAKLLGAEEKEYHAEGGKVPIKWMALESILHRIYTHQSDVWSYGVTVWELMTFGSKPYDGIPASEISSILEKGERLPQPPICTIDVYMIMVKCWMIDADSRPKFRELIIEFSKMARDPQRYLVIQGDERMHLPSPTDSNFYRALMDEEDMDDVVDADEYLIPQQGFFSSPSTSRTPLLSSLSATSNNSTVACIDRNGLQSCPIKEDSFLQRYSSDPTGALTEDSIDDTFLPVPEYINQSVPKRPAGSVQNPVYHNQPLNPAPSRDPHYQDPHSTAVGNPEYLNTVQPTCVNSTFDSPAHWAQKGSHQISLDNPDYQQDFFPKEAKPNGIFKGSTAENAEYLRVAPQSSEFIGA
Chain of Receptor tyrosine-protein kinase erbB-2 (Homo sapiens) (P04626 whole entry): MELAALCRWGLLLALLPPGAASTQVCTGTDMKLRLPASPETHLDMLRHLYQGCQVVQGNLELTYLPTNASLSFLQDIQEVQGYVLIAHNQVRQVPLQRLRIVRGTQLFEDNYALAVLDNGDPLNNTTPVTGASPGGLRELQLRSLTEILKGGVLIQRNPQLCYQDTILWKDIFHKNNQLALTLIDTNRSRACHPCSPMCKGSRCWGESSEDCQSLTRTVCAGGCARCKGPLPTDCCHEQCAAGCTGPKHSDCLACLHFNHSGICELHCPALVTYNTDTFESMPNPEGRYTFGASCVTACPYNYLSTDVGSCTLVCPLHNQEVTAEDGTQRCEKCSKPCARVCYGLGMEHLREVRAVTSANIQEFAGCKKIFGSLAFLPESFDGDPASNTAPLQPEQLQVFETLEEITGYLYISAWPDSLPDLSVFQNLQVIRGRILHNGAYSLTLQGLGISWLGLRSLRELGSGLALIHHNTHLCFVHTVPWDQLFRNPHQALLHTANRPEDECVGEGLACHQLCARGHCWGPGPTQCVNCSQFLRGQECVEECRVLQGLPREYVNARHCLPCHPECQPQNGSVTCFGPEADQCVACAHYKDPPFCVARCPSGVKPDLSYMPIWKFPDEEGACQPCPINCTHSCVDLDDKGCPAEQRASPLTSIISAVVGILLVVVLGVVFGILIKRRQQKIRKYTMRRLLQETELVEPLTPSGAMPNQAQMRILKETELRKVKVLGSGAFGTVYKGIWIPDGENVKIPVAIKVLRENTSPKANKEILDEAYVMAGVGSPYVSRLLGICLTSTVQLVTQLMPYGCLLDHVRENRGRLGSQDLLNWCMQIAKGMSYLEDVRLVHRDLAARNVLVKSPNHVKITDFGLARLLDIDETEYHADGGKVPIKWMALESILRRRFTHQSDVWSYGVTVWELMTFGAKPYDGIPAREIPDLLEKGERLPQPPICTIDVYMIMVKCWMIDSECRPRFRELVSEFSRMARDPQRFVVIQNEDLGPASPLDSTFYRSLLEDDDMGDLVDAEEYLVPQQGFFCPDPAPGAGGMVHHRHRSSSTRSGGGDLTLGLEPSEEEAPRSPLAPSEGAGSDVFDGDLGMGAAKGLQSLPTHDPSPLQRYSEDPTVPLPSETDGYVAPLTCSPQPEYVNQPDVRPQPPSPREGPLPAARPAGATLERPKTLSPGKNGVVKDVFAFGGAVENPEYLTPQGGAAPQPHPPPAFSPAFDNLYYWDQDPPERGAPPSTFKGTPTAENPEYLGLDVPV

Turning to `Cc1cc(-c2ccco2)cc(C)c1/C=C/c1cncc(-c2nn[nH]n2)c1`, the inhibition in [1] was 1.13%; in [2], -2.33%; in test [3], 0.17%; in [4], 1.36%; in test [5], 1.78%; in [6] it was -0.31%. Moreover, the inhibition is 0.86% in test [7]; 1.64% in test [8]; 3.95% in test [9]; -9.41% in [10]; 3.46% in test [11]; 0.39% in test [12]. The inhibition was found to be 4.16% in [13]; 0.18% in test [14]; 2.02% in [15]; 3.01% in [16]; 3.5% in test [17]; 2.03% in test [18]. Besides, the inhibition came out at 15.7% in [19] and 4.17% in [20].

For the molecule `Nc1nonc1-c1nc2cnccc2n1C1CCCCC1`, the inhibition in [1] is -2.94%; in test [2], -0.65%; in test [3], -0.53%; in test [4], -4.45%; in [5], -4.85%; in test [6] it was -7.25%. Also, the inhibition in test [7] is -1.98%; in test [8] it was -4.61%; in test [9] it was -3.51%; in [10] it was -7.08%; in [11], -8.8%; in test [12], -1.43%. For the same molecule, the inhibition in test [13] was -4.08%; in test [14] it was -3.41%; in [15] it was -1.63%; in [16] it was -3.46%; in [17] it was -1.33%; in test [18] it was -5.14%. Also, the inhibition in [19] is -5.19%; in test [20], -1.75%.

Turning to `COc1cccc(COc2cc(-n3cnc4ccccc43)sc2C(N)=O)c1`, the inhibition was -0.01% in test [1]; -1.88% in test [2]; -1.62% in test [3]; 1.52% in test [4]; 1.85% in test [5]; 2.67% in [6]. Further, the inhibition was -0.49% in test [7]; -0.79% in [8]; 3.39% in test [9]; -2.9% in [10]; 0.89% in test [11]; 0.5% in test [12]. Also, the inhibition was 2.27% in [13]; -2.06% in test [14]; 1.33% in test [15]; 2.53% in test [16]; 2.65% in test [17]; 1.74% in test [18]. Further, the inhibition was 13.2% in [19] and -2.66% in test [20].
